Only some compounds are listed: those with a hit (about 4.9% of all), similar ones and a draw of the others.
MPTP inh: inhibitors of mitochondrial permeability transition pore; isolated mouse mitochondria, Ca2+ swelling absorbance, 30 min; inhibition, % at 10 µM; 360,000 compounds, 1.4% hits; AID 602449;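 active = inhibition of 50% or more, scaled per plate between neutral and stimulator controls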;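 also: 0% = DMSO wells given calcium and 100% = 1 mM EGTA wells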
HSF1 inh: HSF1 inhibition | NIH3T3-HGL HSE-luciferase, MG132-induced, luminescence 8 h; hits give low values | activity change, negative = inhibition, % at 7.5 µM (by protocol) | 300,000 compounds, 0.77% hits;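 active = more than half of replicate wells show activity change below -50%, luminescence cut by over half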;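 also: luciferase reports HSF-1 transcriptional activity via heat shock element; 0% = median of DMSO wells and -100% = zero luminescence signal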
HSP90 refold inh: blocks HSP90-mediated luciferase refolding in reticulocyte lysate | AID 1789 | Rabbit reticulocyte lysate, luciferase refolding luminescence, 3 h | 290,000 compounds, 0.91% hits | inhibition, % at 5.6 µM;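 active = inhibition above the screen-wide mean plus 3 SD, computed separately per campaign, cut at about 16% in these data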;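 also: 0% = DMSO wells and 100% = 60 µM geldanamycin wells; inhibitors lower the luminescence because luciferase stays unfolded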
Platelet DG rel: modulates dense granule release in human platelets; 300,000 compounds, 0.22% hits; human platelet-rich plasma, SFLLRN dense granule ATP release, luminescence; inhibition, %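 (compounds screened at 7.5 µM in platelet-rich plasma)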;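 active = mean replicate score, as percent of positive control, at or above 50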
dFosB act: activators of mouse delta FosB homodimer | P13346 | purified delta FosB, TAMRA-CDK5 oligo fluorescence polarization; percent of positive-control signal above neutral wells | activation, % at 25 µM | 340,000 compounds, 0.99% hits;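 active = mean activation above about 17%, with every replicate also reaching it, limit read from the data, passing the limit was not always enough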
Target sequence (P13346 whole entry, looked up): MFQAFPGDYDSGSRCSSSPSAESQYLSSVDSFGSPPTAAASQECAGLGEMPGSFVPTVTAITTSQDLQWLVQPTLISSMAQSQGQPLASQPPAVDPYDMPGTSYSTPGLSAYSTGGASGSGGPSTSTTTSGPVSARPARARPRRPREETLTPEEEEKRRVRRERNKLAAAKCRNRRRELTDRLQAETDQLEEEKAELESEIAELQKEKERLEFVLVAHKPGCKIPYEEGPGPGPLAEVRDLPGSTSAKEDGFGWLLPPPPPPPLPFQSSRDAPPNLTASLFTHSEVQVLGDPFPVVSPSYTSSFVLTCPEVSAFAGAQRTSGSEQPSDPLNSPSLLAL
HSF-1 act: increases HSF-1 driven luciferase reporter signal. AID 504408. activation, % at 9 µM. 300,000 compounds, 1.7% hits. NIH3T3-HGL HSF-1 luciferase reporter, MG132, 8 h; 100% = twice DMSO control signal;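 active = mean replicate activation of at least 50% with a set share of replicates each reaching 50%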;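 also: 0% = median of the neutral control wells and 100% = twice that signal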
MPTP counter: Rhodamine 123 counter-screen of mitochondrial pore hits; inhibition, % at 10 µM; shares compounds with MPTP inh; isolated mitochondria, membrane potential, Rhodamine 123 fluorescence; 5,000 compounds, 78% hits; in the data active = inhibition above about 22%;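 also: 0% = DMSO vehicle and 100% = positive control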
MPTP swell DR: MPTP inhibition, dose response swelling confirmation. 780 compounds, 58% hits. AID 651561. shares compounds with MPTP inh. isolated mitochondria swelling, absorbance. IC50, µM; in the data active = IC50 below about 20 µM
MPTP cs DR: active in counter-screen for permeability transition pore inhibitors. shares compounds with MPTP inh. isolated mitochondria counterscreen, fluorescence read-out. IC50, µM. 780 compounds, 49% hits. AID 651564; in the data active = IC50 below about 80 µM
Starred values were filed as active, the others as inactive.

Results for CCOc1ccccc1NC(=O)CCS(=O)(=O)c1ccc2c(c1)CC(C)N2C(C)=O (stereo unspecified) ?
MPTP inh: 0; HSF1 inh: 1; HSP90 refold inh: 0; Platelet DG rel: -3; dFosB act: -7; HSF-1 act: 10

What do the screens show for `Cc1ccc(-n2cccc2/C=C2/C(=N)N3C(=NC2=O)SN=C3S(C)(=O)=O)cc1Cl`?
MPTP inh: 26; HSP90 refold inh: 1; dFosB act: -56

Results for CCOC(=O)Nc1ccc2c(c1)N(C(=O)CCN1CCOCC1)c1ccccc1S2 ?
MPTP inh: 0; HSF1 inh: 1; HSP90 refold inh: 1; Platelet DG rel: -8; dFosB act: -2; HSF-1 act: 5

Results for O=C(O)c1cccc(Nc2nc3ccccc3nc2NS(=O)(=O)c2ccc(F)cc2)c1 ?
MPTP inh: 1; dFosB act: -6

Results for O=C(/C=C/[C@H]1O[C@@H](n2ccc(=O)[nH]c2=O)[C@H](O)[C@@H]1O)NCCCc1ccccc1 ?
MPTP inh: -2

What do the screens show for `Cc1[nH]c2ccccc2c1C(=O)CN1CCN(C/C=C/c2ccccc2)CC1`?
MPTP inh: 65*; HSF1 inh: 0; HSP90 refold inh: 0; Platelet DG rel: 6; dFosB act: 2; HSF-1 act: 3; MPTP counter: -9; MPTP swell DR: 17*; MPTP cs DR: 52*

How did CCn1c(COc2cccc(C)c2C)nnc1SCC(=O)N1CCN(c2ccc(OC)cc2)CC1 do in these assays?
MPTP inh: 60*; HSF1 inh: -3; HSP90 refold inh: 1; Platelet DG rel: 1; dFosB act: -11; HSF-1 act: -17; MPTP counter: 43*

What do the screens show for `Cc1ccc2nc(NC(=O)c3ccccc3F)sc2c1`?
MPTP inh: 1; HSF1 inh: 2; HSP90 refold inh: 8; Platelet DG rel: 0; dFosB act: -2; HSF-1 act: 15

What do the screens show for `Cc1ccc(C(C#N)c2ccc3c(C(F)(F)F)cc(C(F)(F)F)nc3n2)cc1` (stereo unspecified)?
MPTP inh: 113*; HSF1 inh: -9; HSP90 refold inh: 0; Platelet DG rel: 0; dFosB act: -5; HSF-1 act: 16; MPTP counter: 68*

How did COc1ccc(C(=O)Nc2cnccn2)cc1[N+](=O)[O-] do in these assays?
MPTP inh: 0; HSF1 inh: -3; HSP90 refold inh: 4; Platelet DG rel: 0; dFosB act: -2; HSF-1 act: -2

Results for O=S1(=O)C[C@@H](N2CCCC2)[C@H](COCc2ccccc2)N1 ?
MPTP inh: 1

What do the screens show for `CCOC(=O)c1c(C)cc2c(CO)n[nH]c(=O)c2c1C`?
MPTP inh: -2

What do the screens show for `COc1ccc(/C=C2\SC(=O)N(CCC(=O)Nc3ccccc3)C2=O)cc1OC`?
MPTP inh: 0; HSF1 inh: -29; HSP90 refold inh: -2; Platelet DG rel: -85; dFosB act: 4; HSF-1 act: -37

Results for CC(C)(C)c1ccc(-c2nnc(SCCC#N)n2C2CCCC2)cc1 ?
MPTP inh: 69*; HSF1 inh: 11; HSP90 refold inh: 4; Platelet DG rel: 1; dFosB act: -8; HSF-1 act: 43; MPTP counter: 15; MPTP swell DR: inactive; MPTP cs DR: 23*

How did Cc1c(C(=O)N2CCCCC2)c(S(=O)(=O)N(C)Cc2ccco2)c(C)n1C do in these assays?
MPTP inh: -2; HSF1 inh: -8; HSP90 refold inh: -3; Platelet DG rel: -13; dFosB act: -1; HSF-1 act: -6

How did O=C(Nc1cccc(Cl)c1N1CCCCC1)c1ccc2c(c1)OCCO2 do in these assays?
MPTP inh: 0; HSF1 inh: 0; HSP90 refold inh: 2; Platelet DG rel: -1; dFosB act: -9; HSF-1 act: 2

Results for COc1cccc(NC(=O)Nc2ccc3nsnc3c2)c1 ?
MPTP inh: 93*; HSF1 inh: 17; HSP90 refold inh: -2; Platelet DG rel: 1; dFosB act: -8; HSF-1 act: 21; MPTP counter: 87*

How did O=C(Nc1ccc(Cl)c(Cl)c1)Nc1nnc(CSc2ccccc2)s1 do in these assays?
MPTP inh: 75*; HSF1 inh: -25; HSP90 refold inh: 1; Platelet DG rel: -1; dFosB act: -3; HSF-1 act: -38; MPTP counter: 40*

How did COc1ccc(NC(=O)Nc2nc3ccccc3s2)cc1 do in these assays?
MPTP inh: 64*; HSF1 inh: 19; HSP90 refold inh: 0; Platelet DG rel: -1; dFosB act: 4; HSF-1 act: 39; MPTP counter: 81*

Results for S=C(NCCc1ccccc1)Nc1ccc(Br)cc1 ?
MPTP inh: 98*; HSF1 inh: 21; HSP90 refold inh: 0; Platelet DG rel: -9; dFosB act: -1; HSF-1 act: 26; MPTP counter: 92*

How did O=S(=O)(NCC(Nc1ccc(Cl)cc1)c1ccccc1)c1ccccc1 (stereo unspecified) do in these assays?
MPTP inh: 75*; HSF1 inh: 5; HSP90 refold inh: 8; Platelet DG rel: 11; dFosB act: -5; HSF-1 act: 10; MPTP counter: 87*

What do the screens show for `O=C(Nc1cc(Sc2ccccn2)cc([N+](=O)[O-])c1)c1ccc(Cl)cc1`?
MPTP inh: 53*; HSF1 inh: 6; HSP90 refold inh: -6; Platelet DG rel: -7; dFosB act: -5; HSF-1 act: -6; MPTP counter: 72*

Results for O=C(NC(=S)NCCO)c1sc2ccccc2c1Cl ?
MPTP inh: 2; HSF1 inh: 23; HSP90 refold inh: -2; Platelet DG rel: -2; dFosB act: -12; HSF-1 act: 29

Assay outcomes (PubChem BioAssay)
